Bioassay records deposited in PubChem by Broad Institute.
Compounds with a hit are over-represented: about 3.4% of the library has one in this group of screens.
HSF1 inhib = HSF1 inhibitors in luciferase reporter cells, primary screen, cell-based, NIH3T3, luminescence | AID 2098, 2009 | activity change, negative = inhibition, % at 7.5 µM (by protocol) | NIH3T3-HGL HSE-luciferase, MG132-induced, luminescence 8 h; stronger effect = lower value | 300,000 compounds, 0.77% hits;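 active = more than half of replicate wells show activity change below -50%, luminescence cut by over half; inconclusive = some wells, but at most half, below -50%; inactive = no replicate well below -50%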;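 also: luciferase reports HSF-1 transcriptional activity via heat shock element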
Vif inh = HIV Vif self-association inhibitors, primary screen, imaging, HEK293T, single point; HEK293T cells, Vif self-association by quenched fluorescence, 24 h; inhibition, % at 7.49 µM; 340,000 compounds, 0.35% hits; AID 602346, 2012; in the data active = inhibition above about 50%, passing the limit was not always enough; inconclusive = no clear call, values can overlap the other calls; inactive = below about 31%
esBAF inh = Bmi1 luciferase reporter increase in mESCs, primary screen, esBAF inhibitor project, mouse ES cells, Bmi1 luciferase knock-in, single point; 24 h; 100% = twice the neutral-well signal; reporter increase, % at 12.5 µM; 350,000 compounds, 2% hits; AID 602393, 2012; in the data active = activation above about 40%; inconclusive = no clear call, values can overlap the other calls;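 also: a rise in the Bmi1 reporter signal indicates esBAF inhibition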
HSF1 activator = HSF-1 activators, primary screen, NIH3T3-HGL cells, MG132 stress, luminescence, single point. NIH3T3-HGL HSF-1 luciferase reporter, 8 h; 100% = twice DMSO control signal. activation, % at 9 µM. 300,000 compounds, 1.7% hits;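 active = mean replicate activation of at least 50% with a set share of replicates each reaching 50%; inconclusive = only one of those two conditions met; inactive = mean below 50% and too few replicates reaching it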
esBAF Ring1 qPCR = Ring1 mRNA increase in mouse ESCs, confirmation, esBAF inhibitor project, cell-based, mouse ESC, RT-qPCR, cherry-pick; shares compounds with esBAF inh; mouse ESC E14, Ring1 mRNA RT-qPCR fold change; fold change at 33 µM; 550 tested, under 10 active;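 active = Ring1 gene expression raised more than 2-fold over untreated cells in both replicates at either tested dose; inconclusive = only one replicate above 2-fold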;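 also: Ring1 transcript normalised to actin housekeeping signal by TaqMan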
Fgf4 repress = Fgf4 mRNA decrease in mouse ESCs, confirmation, esBAF inhibitor project, cell-based, mouse ESC, RT-qPCR, cherry-pick; shares compounds with esBAF inh; mouse ESC E14, Fgf4 mRNA qPCR fold change; stronger effect = lower value; Fgf4 expression fold change at 33 µM; 550 compounds, 4% hits; AID 743177, 2013;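 active = Fgf4 expression under 0.8 fold of control in both repeat measurements at one or both tested doses; inconclusive = under 0.8 fold in just a single repeat measurement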;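 also: Fgf4 transcript normalised to actin in duplex TaqMan qPCR; cells exposed to compound for 24 h before lysis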
esBAF Bmi1 qPCR = esBAF inhibition via Bmi1 de-repression, confirmation, cell-based, RT-qPCR, mouse ESC, single point, cherry-pick. mouse ESE14 ES cells, Bmi1 mRNA qPCR fold; stronger effect = higher value. fold change at 33 µM. 550 tested, under 10 active. shares compounds with esBAF inh;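 active = Bmi1 expression fold change above 6 at either tested concentration, seen in replicate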
A549 cytotox = A549 cell cytotoxicity, cytotoxicity control, plate reader, single point, cherry-pick; 550 tested, under 10 active; cell viability change % (negative = cytotoxic), % at 25 µM, hits read low; shares compounds with esBAF inh; call rule not given here
HepG2 cytotox SP = HepG2 cell cytotoxicity, cytotoxicity control, plate reader, single point, cherry-pick; activity change, negative = inhibition, % at 25 µM; shares compounds with esBAF inh; stronger effect = lower value; 550 compounds, 4% hits; in the data active = activity change below about -50%
HEK293 tox SP = HEK293 cell cytotoxicity, cytotoxicity control, plate reader, single point, cherry-pick | shares compounds with esBAF inh | activity change, negative = inhibition, % at 25 µM, hits read low | 550 compounds, 3% hits | AID 743190, 2013; in the data active = activity change below about -38%, passing the limit was not always enough
Each line names hits and unclear results; the compound was inactive in the other large screens (follow-up assays come after a bar, where shown).

COc1ccc2oc3cc(Cl)ccc3c(=O)c2c1	esBAF inh 79.6 (no result: HSF1 inhib, Vif inh, HSF1 activator) | esBAF Ring1 qPCR inactive | Fgf4 repress inconclusive | esBAF Bmi1 qPCR inactive | A549 cytotox inactive | HepG2 cytotox SP inactive | HEK293 tox SP inactive
C[C@@H](NC(=O)C[C@H]1CC[C@@H](NC(=O)C2CCOCC2)[C@H](CO)O1)c1ccccc1	none (no result: HSF1 inhib, Vif inh, HSF1 activator)
CC(C)(C)NC(=O)CN(C(=O)CCC(=O)Nc1nccs1)c1ccc2c(c1)OCCO2	none
O=C(CCN1C(=O)/C(=C/C=C/c2ccccc2)SC1=S)Nc1cccnc1	Vif inh 56.7, esBAF inh 66.6 | esBAF Ring1 qPCR inactive | Fgf4 repress 0.591 | esBAF Bmi1 qPCR inactive | A549 cytotox inactive | HepG2 cytotox SP inactive | HEK293 tox SP inactive
CC(C)CC#Cc1ccc2c(c1)O[C@@H](CN(C)C(=O)Cc1cccnc1)[C@H](C)CN([C@H](C)CO)S2(=O)=O	none (no result: HSF1 inhib, Vif inh, HSF1 activator)
O=C(Nc1ccc(F)cc1)c1ccccc1F	esBAF inh 85.1 | esBAF Ring1 qPCR inactive | Fgf4 repress inactive | esBAF Bmi1 qPCR inactive | A549 cytotox inactive | HepG2 cytotox SP inactive | HEK293 tox SP inactive
C=CCNc1nc(-c2ccc(O)c(C(N)=O)c2)cs1	esBAF inh 59.0 | esBAF Ring1 qPCR inactive | Fgf4 repress inactive | esBAF Bmi1 qPCR inactive | A549 cytotox inactive | HepG2 cytotox SP inactive | HEK293 tox SP inactive
Cc1sc(NC(=O)c2cccs2)nc1-c1ccccc1	esBAF inh 63.6 | esBAF Ring1 qPCR 2.45 | Fgf4 repress inactive | esBAF Bmi1 qPCR inactive | A549 cytotox inactive | HepG2 cytotox SP inactive | HEK293 tox SP inactive
N#Cc1ccc(C=NN2CCCCCC2)cc1	esBAF inh 69 (no result: HSF1 inhib, HSF1 activator) | esBAF Ring1 qPCR inactive | Fgf4 repress inconclusive | esBAF Bmi1 qPCR inactive | A549 cytotox inactive | HepG2 cytotox SP inactive | HEK293 tox SP inactive
Cc1cc(C)c2c(N)c(C(=O)Nc3ccccc3Br)sc2n1	esBAF inh 61 | esBAF Ring1 qPCR inactive | Fgf4 repress inactive | esBAF Bmi1 qPCR inactive | A549 cytotox inactive | HepG2 cytotox SP inactive | HEK293 tox SP inactive
O=C(/C=C/Nc1ccc(F)c(F)c1)c1cccs1	none (no result: esBAF inh)
CN1CCN(C(=O)C[C@H]2C[C@H]3c4cc(NC(=O)Cc5ccncc5)ccc4O[C@H]3[C@H](CO)O2)CC1	none (no result: HSF1 inhib, Vif inh, HSF1 activator)
C[C@H](CO)N1C[C@H](C)[C@@H](CN(C)C(=O)Nc2ccc3c(c2)OCO3)Oc2ccc(NS(=O)(=O)c3ccccc3)cc2CC1=O	none (no result: HSF1 inhib, Vif inh, HSF1 activator)
Cc1cc(C(=O)Nc2cccc3c2O[C@H](CN(C)C(=O)Nc2cccc4ccccc24)[C@@H](C)CN([C@@H](C)CO)C3=O)n(C)n1	none (no result: HSF1 inhib, Vif inh, HSF1 activator)
c1ccc(Nc2nc(-c3ccncc3)cs2)cc1	esBAF inh 59 | esBAF Ring1 qPCR inactive | Fgf4 repress inactive | esBAF Bmi1 qPCR inactive | A549 cytotox inactive | HepG2 cytotox SP inactive | HEK293 tox SP inactive
CC(=O)Nc1nc(-c2ccc(-c3ccccc3)cc2)cs1	esBAF inh 68 (no result: HSF1 inhib, Vif inh, HSF1 activator) | esBAF Ring1 qPCR inactive | Fgf4 repress inactive | esBAF Bmi1 qPCR inactive | A549 cytotox inactive | HepG2 cytotox SP inactive | HEK293 tox SP inactive
COc1ccc(NC(=O)N(C)C[C@H]2Oc3cc(-c4cccc(C(=O)N(C)C)c4)ccc3S(=O)(=O)N([C@@H](C)CO)C[C@@H]2C)cc1	none (no result: HSF1 inhib, Vif inh, HSF1 activator)
COC(=O)c1c(-c2ccc(SC)cc2)sc2ccc(OC)cc12	esBAF inh 99 (no result: HSF1 inhib, HSF1 activator) | esBAF Ring1 qPCR inactive | Fgf4 repress inactive | esBAF Bmi1 qPCR inactive | A549 cytotox inactive | HepG2 cytotox SP inactive | HEK293 tox SP inactive
COc1ccc(-c2cc(C(=O)N3CCN(c4ccccc4)CC3)no2)cc1	esBAF inh 60 | esBAF Ring1 qPCR inactive | Fgf4 repress inactive | esBAF Bmi1 qPCR inactive | A549 cytotox inactive | HepG2 cytotox SP inactive | HEK293 tox SP inactive
CCOC(=O)C1(Cc2ccccc2Cl)CCN(C(=O)c2cc(C)on2)CC1	HSF1 activator inconclusive
COCC#Cc1ccc2c(c1)O[C@H](CN(C)C(=O)NC(C)C)[C@H](C)CN([C@@H](C)CO)S2(=O)=O	none (no result: HSF1 inhib, Vif inh, HSF1 activator)
COc1cccc2sc(NC(=O)c3ccc(Br)s3)nc12	esBAF inh 67.7 | esBAF Ring1 qPCR inactive | Fgf4 repress inactive | esBAF Bmi1 qPCR inactive | A549 cytotox inactive | HepG2 cytotox SP inactive | HEK293 tox SP inactive
COc1cccc(NC(=O)N2CCN(c3cccc(C)c3C)CC2)c1	esBAF inh 72.0 | esBAF Ring1 qPCR inactive | Fgf4 repress inactive | esBAF Bmi1 qPCR inactive | A549 cytotox inactive | HepG2 cytotox SP inactive | HEK293 tox SP inactive
O=c1c2ccccc2oc2cc(-c3ccc4cc[nH]c4c3)ccc12	esBAF inh 71 (no result: HSF1 inhib, HSF1 activator) | esBAF Ring1 qPCR inactive | Fgf4 repress inactive | esBAF Bmi1 qPCR inactive | A549 cytotox inactive | HepG2 cytotox SP inactive | HEK293 tox SP inactive
COc1ccccc1S(=O)(=O)N[C@H]1C=C[C@H](CC(=O)N2CCCCC2)O[C@@H]1CO	none (no result: HSF1 inhib, Vif inh, HSF1 activator)
COc1ccc(NC(=O)Nc2ccc3c(c2)CC(=O)N([C@@H](C)CO)C[C@@H](C)[C@@H](CN(C)Cc2ccc(C(=O)Nc4ccccc4N)cc2)O3)cc1	none (no result: HSF1 inhib, Vif inh, HSF1 activator)
Clc1ccc(C=NN2CCCCCC2)cc1	esBAF inh 82 (no result: HSF1 inhib, HSF1 activator) | esBAF Ring1 qPCR inactive | Fgf4 repress inactive | esBAF Bmi1 qPCR inactive | A549 cytotox inactive | HepG2 cytotox SP inactive | HEK293 tox SP inactive
O=C(NCC[C@@H]1CC[C@H](NC(=O)C2CCOCC2)[C@H](CO)O1)c1ccc(F)cc1	none (no result: HSF1 inhib, Vif inh, HSF1 activator)
COc1ccccc1-c1cn(CC[C@@H]2CC[C@H](NC(=O)C3CCCCC3)[C@@H](CO)O2)nn1	none (no result: HSF1 inhib, Vif inh, HSF1 activator)
